Experimental findings from PubChem BioAssay (NCI) are described below.

The panel holds about 83,000 compounds, 20% with a hit somewhere; the sample as a whole holds those more often.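 Results are percent growth after 48 hours of single-concentration exposure. 100 means growth as in untreated cells, lower positive values show inhibition; negative values down to -100 show cell death.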 Values without a mark were called inactive. The source made the active and inactive calls. Rule for the calls: active = growth percent below 10; inactive = the rest.

Test systems include NCI-H23 lung; NCI-H226 lung; NCI-H322M lung; HOP-62 NSCLC; NCI-H460 lung; HOP-92 NSCLC; A549/ATCC NSCLC; 786-0 renal; COLO 205 colon; DU-145 prostate; K-562 leukemia; MALME-3M melanoma; MDA-MB-231 breast; RXF 393 renal; SF-268 CNS; SF-539 CNS; UACC-257 melanoma; M14 melanoma; SF-295 CNS.
Holding throughout (experiment): NCI-60 one-dose screen, 48 h (100 = growth as untreated, 0 = no growth, -100 = all killed)
Common to all, as to settings: 10 µM unless noted

In the case of `CC(=O)c1ccc(NS(=O)(=O)c2ccc([N+](=O)[O-])cc2)cc1`, the growth with NCI-H23 lung was 105%; with NCI-H226 lung, 99.4%; in the experiment with NCI-H322M lung it was 121%; in the experiment with HOP-62 NSCLC, 87%; in the experiment with NCI-H460 lung, 114%; with HOP-92 NSCLC it was 83.4%. In addition, the growth is 95.5% in the experiment with A549/ATCC NSCLC; 105% in the experiment on 786-0 renal; 106% in the experiment with COLO 205 colon; 111% in the experiment on DU-145 prostate; 82.1% in the experiment on K-562 leukemia; 115% with MALME-3M melanoma. Besides, the growth is 88.9% in the experiment on MDA-MB-231 breast; 104% in the experiment with RXF 393 renal; 104% in the experiment on SF-268 CNS; 97.8% in the experiment on SF-539 CNS; 105% with UACC-257 melanoma; 107% in the experiment on M14 melanoma.

In the case of `CCOc1cc(CCNS(=O)(=O)c2ccc(C)cc2)c(C(C)=O)cc1OCC`, the growth in the experiment with NCI-H23 lung was 89.3% [100 µM]; with NCI-H226 lung, 81% [100 µM]; in the experiment with NCI-H322M lung it was 108% [100 µM]; in the experiment with HOP-62 NSCLC, 96.6% [100 µM]; with NCI-H460 lung it was 76.9% [100 µM]; with HOP-92 NSCLC it was -5.84% [100 µM] (active). Moreover, the growth was 74.8% [100 µM] with A549/ATCC NSCLC; 74.9% [100 µM] in the experiment with 786-0 renal; 95.9% [100 µM] in the experiment with COLO 205 colon; 76.1% [100 µM] with DU-145 prostate; 41.3% [100 µM] in the experiment with K-562 leukemia; 98.3% [100 µM] in the experiment with MALME-3M melanoma. For the same compound, the growth in the experiment on MDA-MB-231 breast was 78.5% [100 µM]; in the experiment with RXF 393 renal, 87% [100 µM]; in the experiment on SF-268 CNS, 79.9% [100 µM]; in the experiment on SF-539 CNS, 101% [100 µM]; in the experiment on UACC-257 melanoma, 77.8% [100 µM]; with M14 melanoma, 79.9% [100 µM].

Turning to `Cc1cc(C)c2c(N)c3cccc(C)c3nc2n1`, the growth in the experiment with NCI-H23 lung is -28.6% (active); with NCI-H226 lung it was -10.6% (active); in the experiment with NCI-H322M lung, 0.65% (active); with HOP-62 NSCLC, -28.4% (active); with NCI-H460 lung, -1.3% (active); in the experiment on HOP-92 NSCLC, -12.9% (active). Further, the growth in the experiment with A549/ATCC NSCLC is -40.9% (active); in the experiment on 786-0 renal, -3.97% (active); with COLO 205 colon, -18.2% (active); in the experiment on DU-145 prostate, 2.87% (active); in the experiment with K-562 leukemia, -11.1% (active); in the experiment with MALME-3M melanoma, -23.3% (active). For the same compound, the growth in the experiment with MDA-MB-231 breast is 14.7%; in the experiment with SF-268 CNS it was 9.97% (active); with SF-295 CNS it was 1.7% (active); in the experiment with SF-539 CNS, 1.42% (active); in the experiment on M14 melanoma it was -35.1% (active).

Consider `COc1cccc(N2CCN(CC(=O)N3CCN(c4nnc(-c5ccc(Cl)cc5)c(-c5ccc(Cl)cc5)n4)CC3)CC2)c1`, for which the growth was 82.9% in the experiment with NCI-H23 lung; 74.7% in the experiment on NCI-H226 lung; 71.9% in the experiment on NCI-H322M lung; 95.9% in the experiment with HOP-62 NSCLC; 70.8% with NCI-H460 lung; 11.9% in the experiment on HOP-92 NSCLC. In addition, the growth in the experiment on A549/ATCC NSCLC is -1.64% (active); with 786-0 renal, 79.4%; with COLO 205 colon, 78.6%; with DU-145 prostate it was 89%; in the experiment on K-562 leukemia it was 32.6%; with MALME-3M melanoma, 92.2%. In addition, the growth with MDA-MB-231 breast is 83.1%; in the experiment with SF-268 CNS, 84.1%; in the experiment on SF-295 CNS, 66.7%; in the experiment with SF-539 CNS, 57.8%; in the experiment on M14 melanoma, 70.5%.

On to `CCN(CC)CCOCC[C@H]1CC[C@H]2[C@@H]3[C@H](C)Cc4cc(OS(N)(=O)=O)ccc4[C@H]3CC[C@]12C`, for which the growth with NCI-H23 lung is -87.4% (active); in the experiment on NCI-H226 lung, -61.9% (active); in the experiment on NCI-H322M lung, -24.9% (active); in the experiment with HOP-62 NSCLC it was -96.7% (active); with NCI-H460 lung, -85.2% (active); in the experiment with HOP-92 NSCLC, -88.2% (active). Further, the growth is -90.2% (active) in the experiment on A549/ATCC NSCLC; -99.6% (active) in the experiment on 786-0 renal; -78.5% (active) with COLO 205 colon; -58.6% (active) in the experiment on DU-145 prostate; -63.8% (active) with K-562 leukemia; -67.5% (active) in the experiment with MALME-3M melanoma. The growth in the experiment on MDA-MB-231 breast was -67.3% (active); with SF-268 CNS, -80.2% (active); in the experiment on SF-295 CNS, -65% (active); with SF-539 CNS, -96.1% (active); in the experiment with M14 melanoma, -97.1% (active).

For the compound `NS(=O)(=O)c1ccc(-n2ncc3c(SCc4ccccc4)ncnc32)cc1`, the growth in the experiment with NCI-H23 lung is 100%; in the experiment with NCI-H226 lung it was 99.8%; in the experiment with NCI-H322M lung, 87.7%; with HOP-62 NSCLC it was 66.9%; with NCI-H460 lung, 105%; with HOP-92 NSCLC it was 43%. In addition, the growth in the experiment on A549/ATCC NSCLC was 80.8%; in the experiment on 786-0 renal, 85.1%; in the experiment on COLO 205 colon, 110%; in the experiment on DU-145 prostate, 78.1%; with K-562 leukemia it was 74.8%; with MALME-3M melanoma it was 82.8%. The growth is 91.4% in the experiment on MDA-MB-231 breast; 96.2% in the experiment on SF-268 CNS; 64.7% in the experiment with SF-295 CNS; 91.6% with SF-539 CNS; 56.6% with UACC-257 melanoma; 67% in the experiment with M14 melanoma.

Turning to `CN(C)CCCN=c1cc2c(=O)n(CCCN(C)C)c(=O)c3c(NCCCN(C)C)cc4c(O)n(CCCN(C)C)c(=O)c1c4c3-2`, the growth is 21.1% in the experiment with NCI-H23 lung; -33.2% (active) in the experiment with NCI-H226 lung; -26.9% (active) in the experiment with NCI-H322M lung; -11.4% (active) with HOP-62 NSCLC; -43.5% (active) with NCI-H460 lung; -0.168% (active) in the experiment with HOP-92 NSCLC. The growth in the experiment with A549/ATCC NSCLC was -30.8% (active); in the experiment with 786-0 renal, -47.5% (active); in the experiment on COLO 205 colon, -56.6% (active); in the experiment on DU-145 prostate, -40.7% (active); in the experiment with K-562 leukemia, 6.48% (active); with MDA-MB-231 breast, -0.632% (active). For the same compound, the growth with RXF 393 renal is -68.3% (active); with SF-268 CNS it was 1.31% (active); in the experiment with SF-295 CNS, -34.8% (active); with SF-539 CNS, -23% (active); in the experiment with UACC-257 melanoma, -27.3% (active); with M14 melanoma, 3.47% (active).

In the case of `COc1ccc(NC(=O)c2ccccc2-c2ccccc2)c(C(N)=O)c1`, the growth in the experiment with NCI-H23 lung was 53.7%; in the experiment on NCI-H226 lung, 70.2%; in the experiment with NCI-H322M lung, 58.7%; with HOP-62 NSCLC, 45.3%; in the experiment on NCI-H460 lung, 17%; with HOP-92 NSCLC, 57.3%. The growth in the experiment on A549/ATCC NSCLC is 46.5%; with 786-0 renal, 28.5%; in the experiment with COLO 205 colon, 9.95% (active); with DU-145 prostate, 29.6%; with K-562 leukemia, 14.2%; in the experiment with MALME-3M melanoma it was 34.3%. The growth is 54.1% with MDA-MB-231 breast; 49.5% in the experiment with SF-268 CNS; 17.4% in the experiment on SF-295 CNS; -1.25% (active) in the experiment on SF-539 CNS; 49.7% in the experiment with UACC-257 melanoma; 18.2% in the experiment on M14 melanoma.

As for `O=C(CN1CCN(c2ccc(Cl)cc2)CC1)N1CCN(c2nnc(-c3ccccc3)c(-c3ccccc3)n2)CC1`, the growth with NCI-H23 lung was 34.9%; in the experiment on NCI-H226 lung, 43.7%; in the experiment with NCI-H322M lung, 80.7%; in the experiment on HOP-62 NSCLC, 58.1%; in the experiment with NCI-H460 lung it was 30.7%; with HOP-92 NSCLC it was 39.1%. For the same compound, the growth with A549/ATCC NSCLC was -6.5% (active); in the experiment with 786-0 renal, 35.9%; in the experiment with COLO 205 colon, 33%; in the experiment on DU-145 prostate it was 62.8%; in the experiment with K-562 leukemia it was 4.43% (active); in the experiment with MALME-3M melanoma, 76.5%. For the same compound, the growth was 64.5% with MDA-MB-231 breast; 58.5% in the experiment on SF-268 CNS; 38.4% with SF-295 CNS; 50.5% with SF-539 CNS; 60.1% with M14 melanoma.
